Assay results from PubChem BioAssay (Tox21).
Values joined by “and” are separate entries in the source; they are usually repeats but may differ in a detail not shown here. Identical values can stand only once. Records with an inconclusive call do not appear. Some structures have more than one record in an assay (separate samples or runs), and their calls can disagree. Active and inactive are the calls of the source. Unless noted, the call rests on the fitted dose curve.

How the values were obtained:
[1] = Nuclear factor erythroid 2-related factor 2/antioxidant responsive element (Nrf2/ARE) small molecule agonists: qHTS cell viability counter screen in human keratinocytes (AID 1919968; active means well fitted curve in the direction sought with a large enough effect in the repeat runs; an effect the other way counts as inactive or inconclusive; further: nearly all actives have a fitted effect of over 55% in size)
Summary of the method: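 HaCaT ARE reporter line, 1,500 cells/well; 5 h settle, 37 C/5% CO2; cpd in DMSO pinned; 23 h exposure; CellTiter-Fluor, 1 h; fluorescence.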

[2] = Nuclear factor erythroid 2-related factor 2/antioxidant responsive element (Nrf2/ARE) small molecule agonists: luciferase reporter gene qHTS assay in human keratinocytes (AID 1919969); further: nearly all actives have a fitted effect of over 35% in size; further: potency means the concentration at half of the fitted maximal effect
[3] = target: Gonadotropin-releasing hormone receptor (Homo sapiens) (UniProt P30968); assay: Human gonadotropin-releasing hormone receptor (GnRHR) small molecule agonists, calcium flux assay in GnRHR-HEK293 cells (AID 1920063); further: nearly all actives have a fitted effect of over 35% in size
Chain of Gonadotropin-releasing hormone receptor (Homo sapiens) (P30968 whole entry, looked up): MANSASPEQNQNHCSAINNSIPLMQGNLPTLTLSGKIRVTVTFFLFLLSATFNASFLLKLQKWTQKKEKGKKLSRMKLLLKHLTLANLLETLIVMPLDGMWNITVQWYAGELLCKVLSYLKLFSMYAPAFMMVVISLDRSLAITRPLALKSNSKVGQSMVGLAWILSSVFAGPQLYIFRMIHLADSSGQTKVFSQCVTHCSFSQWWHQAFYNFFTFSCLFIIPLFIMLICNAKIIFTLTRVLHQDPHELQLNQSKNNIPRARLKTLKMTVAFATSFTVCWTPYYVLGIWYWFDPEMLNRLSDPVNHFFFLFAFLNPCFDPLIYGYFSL
Summary of the method: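 GnRHR-HEK293, 1500 cells/well, 18 h 37 C/5% CO2; Ca dye 1 h 37 C; cpd pinned (DMSO), agonist mode; kinetic FL 480/540, 3 min, 1 s reads; 15 conc, n=3.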

[4] = target: KiSS-1 receptor (Homo sapiens) (UniProt Q969F8); assay: Human kisspeptin (KISS1R) small molecule agonists, calcium flux assay in KISS1R-HEK293 cells (AID 1920064; active means well fitted curve in the direction sought with a large enough effect in the repeat runs; an effect the other way counts as inactive or inconclusive)
Chain of KiSS-1 receptor (Homo sapiens) (Q969F8 whole entry, looked up): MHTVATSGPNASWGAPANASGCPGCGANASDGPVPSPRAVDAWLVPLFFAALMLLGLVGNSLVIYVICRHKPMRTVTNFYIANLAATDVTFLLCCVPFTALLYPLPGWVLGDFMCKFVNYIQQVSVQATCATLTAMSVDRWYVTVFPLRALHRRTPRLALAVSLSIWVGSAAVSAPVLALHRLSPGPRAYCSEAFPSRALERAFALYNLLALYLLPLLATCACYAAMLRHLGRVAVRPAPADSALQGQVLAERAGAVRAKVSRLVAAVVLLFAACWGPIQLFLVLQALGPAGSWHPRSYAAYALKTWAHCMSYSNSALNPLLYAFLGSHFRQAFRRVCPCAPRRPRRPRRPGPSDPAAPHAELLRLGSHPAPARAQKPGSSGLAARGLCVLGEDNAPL
Summary of the method: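 Stable human KISS1R HEK293 line; 18 h plating, 37 C/5% CO2; calcium dye 1 h 37 C; compound pin transfer; kinetic fluorescence Ex/Em 480/540, 3 min.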

[5] = G protein-coupled receptor (GPCR) small molecule agonists, calcium flux assay: HEK293 wild type cell line counter screen (AID 1920065)
Summary of the method: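 Kinetic fluorescence at Ex/Em 480/540, recorded every second over 3 min, served as the read-out after compound addition. Each compound was tested at 15 concentrations in triplicate on cells pre-loaded with calcium dye for 1 h.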

[6] = p53 small molecule agonists, cell-based qHTS assay with human liver microsomes (AID 1963577)
Summary of the method: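 p53RE-bla reporter cells were pre-incubated 5 h at 37 C, then treated with compounds plus human liver microsomes (0.5 mg/mL final) and NADPH (0.5 mg/mL final) for 16 h at 37 C. Beta-lactamase activity was read by LiveBLAzer fluorescence after 2 h at room temperature.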

[7] = p53 small molecule agonists, cell-based qHTS assay with rat liver microsomes (AID 1963578)
Summary of the method: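 p53RE-bla cells were exposed to compounds together with rat liver microsomes (0.5 mg/mL final) and NADPH (0.5 mg/mL final) for 16 h at 37 C, then read by LiveBLAzer beta-lactamase fluorescence after 2 h at room temperature.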

[8] = p53 small molecule agonists, cell-based qHTS assay with human liver microsomes: qHTS cell viability counter screen (AID 1963579); further: nearly all actives have a fitted effect of over 45% in size
Summary of the method: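 p53RE-bla cells (4,000/well) were pre-incubated 5 h at 37 C, then given compounds in DMSO plus human liver microsomes (0.5 mg/mL final) and NADPH (0.5 mg/mL final) for 16 h at 37 C. Viability was read by CellTiter-Glo luminescence.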

[9] = p53 small molecule agonists, cell-based qHTS assay with rat liver microsomes: qHTS cell viability counter screen (AID 1963580); further: nearly all actives have a fitted effect of over 45% in size
Summary of the method: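 In HCT-116 cells carrying a p53 response element-bla reporter, compounds were metabolically activated in situ by rat liver microsomes with NADPH over 16 h. Cell ATP content then served as the cytotoxicity measure.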

[10] = p53 small molecule agonists, cell-based qHTS assay: qHTS cell viability counter screen (AID 1963581); further: nearly all actives have a fitted effect of over 45% in size
Summary of the method: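 HCT-116 p53RE-bla cells, 4,000/well, plated 5 h before compound pin transfer; 16 h at 37 C; bla substrate 2 h RT; then CellTiter-Glo, 30 min RT, luminescence.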

[11] = p53 small molecule agonists, cell-based qHTS assay (AID 1963582; active means well fitted activation curve with a large enough effect in the signal ratio in the repeat runs, not every such curve was filed as active; the % refers to the signal ratio)
Summary of the method: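 Reporter line: p53RE-bla. Pre-incubation 5 h, 37 C, 5% CO2; compound (DMSO, pin tool) 16 h, 37 C; B/G FRET substrate 2 h RT; fluorescence intensity read.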

[12] = target: 5-hydroxytryptamine receptor 2A (Homo sapiens) (UniProt P28223); assay: 5-hydroxytryptamine receptor 2A (HTR2A) small molecule agonists, cell-based qHTS assay (AID 1963587); further: nearly all actives have a fitted effect of over 30% in size; further: potency means the concentration at half of the fitted maximal effect
Chain of 5-hydroxytryptamine receptor 2A (Homo sapiens) (P28223 whole entry, looked up): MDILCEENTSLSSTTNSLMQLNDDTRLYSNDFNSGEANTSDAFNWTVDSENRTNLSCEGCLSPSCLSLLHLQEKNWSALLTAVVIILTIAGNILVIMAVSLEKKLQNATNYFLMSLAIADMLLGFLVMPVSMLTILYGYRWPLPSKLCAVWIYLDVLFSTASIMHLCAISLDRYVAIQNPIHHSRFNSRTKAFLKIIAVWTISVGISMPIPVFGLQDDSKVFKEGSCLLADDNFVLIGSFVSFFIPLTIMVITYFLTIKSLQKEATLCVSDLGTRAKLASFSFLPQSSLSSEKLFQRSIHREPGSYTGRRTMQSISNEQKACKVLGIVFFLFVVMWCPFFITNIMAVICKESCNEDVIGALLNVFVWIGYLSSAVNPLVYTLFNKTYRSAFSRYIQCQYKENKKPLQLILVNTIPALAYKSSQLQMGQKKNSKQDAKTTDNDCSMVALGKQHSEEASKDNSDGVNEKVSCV
Summary of the method: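 HTR2A-CHO cells, plated 18 h at 37 C/5% CO2, dye-loaded 1 h at 37 C; compounds in DMSO added by pin tool (agonist mode). Intracellular calcium flux read as kinetic fluorescence on FDSS over 2 min at 1 s intervals.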

[13] = target: Muscarinic acetylcholine receptor M1 (Homo sapiens) (UniProt P11229); assay: Cholinergic receptor muscarinic 1 (CHRM1) small molecule agonists, cell-based qHTS assay (AID 1963589); further: nearly all actives have a fitted effect of over 35% in size
Chain of Muscarinic acetylcholine receptor M1 (Homo sapiens) (P11229 whole entry, looked up): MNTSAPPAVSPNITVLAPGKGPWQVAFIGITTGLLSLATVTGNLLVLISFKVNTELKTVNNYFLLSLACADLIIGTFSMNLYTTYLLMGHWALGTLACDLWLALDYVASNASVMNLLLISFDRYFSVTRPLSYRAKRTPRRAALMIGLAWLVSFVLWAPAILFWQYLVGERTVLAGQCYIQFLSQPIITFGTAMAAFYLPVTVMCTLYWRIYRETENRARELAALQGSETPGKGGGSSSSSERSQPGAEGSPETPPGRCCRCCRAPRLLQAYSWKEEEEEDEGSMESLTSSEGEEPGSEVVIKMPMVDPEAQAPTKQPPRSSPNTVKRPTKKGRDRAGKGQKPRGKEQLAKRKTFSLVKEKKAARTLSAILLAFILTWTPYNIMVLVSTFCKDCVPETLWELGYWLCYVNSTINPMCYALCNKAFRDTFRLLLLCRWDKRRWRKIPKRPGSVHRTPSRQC
Summary of the method: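 Human M1 in stable CHO line; 18 h plating, 1 h dye load 37 C; cpd added (agonist mode); Ca2+ fluorescence kinetic read, 1 s intervals; 15 conc, 3 runs.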

[14] = cAMP Responsive Elements (CRE) small molecule agonists, cell-based qHTS assay (AID 1963590)
Summary of the method: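 HEK 293T CRE-bla, 2,000 cells/well, 18 h preincubation 37 C/5% CO2; cpds (DMSO) pinned, 3 h; LiveBLAzer B/G FRET substrate, 2 h RT.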

[15] = cAMP Responsive Elements (CRE) small molecule antagonists, cell-based qHTS assay (AID 1963591; active means well fitted inhibition curve with a large enough effect in the signal ratio in the repeat runs, not every such curve was filed as active; the % refers to the signal ratio)
Summary of the method: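 Beta-lactamase reporter read by FRET substrate (LiveBLAzer B/G) after 2 h at room temperature. CRE-bla HEK293T cells had received compound plus 0.25 uM (final) NKH477 for 3 h at 37 °C.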

[16] = target: Beta-2 adrenergic receptor (Homo sapiens) (UniProt P07550); assay: Adrenergic beta2 receptor (ADRB2) small molecule antagonists, cell-based qHTS assay (AID 1963592); further: series mostly up to about 92 µM; nearly all actives have a fitted effect of over 50% in size
Chain of Beta-2 adrenergic receptor (Homo sapiens) (P07550 whole entry, looked up): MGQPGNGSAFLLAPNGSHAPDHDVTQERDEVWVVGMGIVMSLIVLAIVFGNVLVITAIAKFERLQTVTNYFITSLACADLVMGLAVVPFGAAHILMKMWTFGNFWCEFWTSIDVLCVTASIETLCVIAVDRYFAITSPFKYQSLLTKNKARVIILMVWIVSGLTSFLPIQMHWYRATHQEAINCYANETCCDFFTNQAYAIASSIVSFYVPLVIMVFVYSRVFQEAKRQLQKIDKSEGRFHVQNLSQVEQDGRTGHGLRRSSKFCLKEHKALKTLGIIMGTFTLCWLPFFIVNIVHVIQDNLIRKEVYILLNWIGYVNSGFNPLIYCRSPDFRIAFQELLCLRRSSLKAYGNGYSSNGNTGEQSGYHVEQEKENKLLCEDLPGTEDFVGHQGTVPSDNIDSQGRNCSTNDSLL
Summary of the method: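 Cells (CHO, stable ADRB2 overexpression) incubated 18-20hr at 37C; compounds added from DMSO; agonist mix (1nM isoproterenol, 100uM IBMX, 25uM Ro-20-1724) added; 0.5hr RT; d2-cAMP and anti-cAMP-cryptate added; 1hr RT; 665/615 nm read.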

[17] = target: Beta-2 adrenergic receptor (Homo sapiens) (UniProt P07550); assay: Adrenergic beta2 receptor (ADRB2) small molecule agonists, cell-based qHTS assay (AID 1963593);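 further: CHO cells stably overexpressing human ADRB2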
Summary of the method: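 CHO cells stably over-expressing ADRB2 were plated overnight at 37C, then dosed with compounds plus a stimulation mix containing 100uM IBMX and 25uM Ro-20-1724 for 0.5hr at room temperature. cAMP was measured by HTRF competition, 1hr.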

[18] = target: D(2) dopamine receptor (Homo sapiens) (UniProt P14416); assay: Dopamine D2 receptor (DRD2) small molecule agonists, cell-based qHTS assay (AID 1963594); further: nearly all actives have a fitted effect of over 35% in size
Chain of D(2) dopamine receptor (Homo sapiens) (P14416 whole entry, looked up): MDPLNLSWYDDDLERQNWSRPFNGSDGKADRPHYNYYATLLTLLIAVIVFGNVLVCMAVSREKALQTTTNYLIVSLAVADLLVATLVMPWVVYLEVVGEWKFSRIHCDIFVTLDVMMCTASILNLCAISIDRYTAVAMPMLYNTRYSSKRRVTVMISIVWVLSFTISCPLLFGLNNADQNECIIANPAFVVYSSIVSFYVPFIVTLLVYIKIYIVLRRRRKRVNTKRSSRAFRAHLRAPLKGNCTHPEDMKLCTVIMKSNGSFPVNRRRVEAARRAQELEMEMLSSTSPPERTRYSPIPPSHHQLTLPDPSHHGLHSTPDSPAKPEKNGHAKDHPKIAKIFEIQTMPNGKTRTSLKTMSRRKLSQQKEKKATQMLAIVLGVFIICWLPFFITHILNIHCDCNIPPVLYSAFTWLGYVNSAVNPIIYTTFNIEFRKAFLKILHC
Summary of the method: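 HEK293 cells stably expressing DRD2 were cultured 24 h at 37 C, then given Ro20-1724 (0.1 mM final) and compounds for 10 min at room temperature. NKH477 (200nM) was then added for 30 min. cAMP was read by HTRF.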

[19] = target: D(2) dopamine receptor (Homo sapiens) (UniProt P14416); assay: Dopamine D2 receptor (DRD2) small molecule antagonists, cell-based qHTS assay (AID 1963595; active means well fitted inhibition curve with a large enough effect in the signal ratio in the repeat runs, with a control signal flat; the % refers to the signal ratio)
Summary of the method: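 Cells were plated and grown for 24 h at 37 °C. Ro20-1724 (0.1 mM final) went in first, then compound for 10 min. NKH477 (200 nM) with quinpirole (12 nM) followed for 30 min at RT, then HTRF detection reagents for 1 h.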

Measured: Potency

Cc1ccc2c(n1)Oc1ccc(C(C)C(=O)OCC(=O)N(C)C)cc1C2 (centres undefined)
inactive: all assays above

Cc1[nH]c(=O)c(C#N)cc1-c1ccncc1
not listed: [12] | [13] | [17]
inactive: all other assays above

Nc1ccc(S(=O)(=O)Nc2nccs2)cc1
not listed: [12] | [13]
inactive: all other assays above

Cn1c([N+](=O)[O-])cnc1COC(N)=O
not listed: [17]
inactive: all other assays above

COc1cc(OC)c(C(=O)CCCN2CCCC2)c(OC)c1
not listed: [12] | [13]
inactive: all other assays above

COC(=O)c1ccccc1O
68.7 µM (active) and inactive: [2]
not listed: [12] | [13]
inactive: all other assays above

CCCC(C)=O
inactive: all assays above

CCOC(N)=O
not listed: [12] | [13]
inactive: all other assays above

COCCc1ccc(OCC(O)CNC(C)C)cc1 (centres undefined)
not listed: [12] | [13] | [16] | [17] | [18] | [19]
inactive: all other assays above

O=C(/C=C/C=C/c1ccc2c(c1)OCO2)N1CCCCC1
6.18 µM (active) and inactive: [12]
inactive and 2.73 µM (active): [2]
not listed: [16] | [17] | [19]
inactive: all other assays above

COc1cc(C=O)ccc1O
inactive: all assays above

COC(=O)c1ccc(O)cc1
not listed: [12] | [13]
inactive: all other assays above

CCCCOC(=O)c1ccc(N)cc1
not listed: [12] | [13]
inactive: all other assays above

CC(C)=CCC/C(C)=C\CO
not listed: [12] | [13]
inactive: all other assays above
